PubChem BioAssay AID1259313 (Sanford-Burnham Center for Chemical Genomics, 2017)
The campaign covered roughly 340,000 compounds. About 8,500 (2.5%) were called active. The entries come from a sample that favours actives as a whole. Unmarked numbers belong to inactive results.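 Rule for the calls: active = melting temperature shift of at least 10% of the positive control shift, at one fixed dose; inactive = the rest.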

Tested on: Glutamate receptor ionotropic, NMDA 3A (GRIN3A) ligand-binding domain
Test: binders of NR3A ligand-binding domain, primary screen, biophysical, differential scanning fluorimetry, uHTS (AID 1259313)
Conditions: NR3A LBD differential scanning fluorimetry, at 25 µM, stronger effect = higher value, 0% = protein alone, 100% = glycine-bound protein

Row | Compound | Tm shift relative to glycine control
1 | CC(CO)N1CCS(=O)(=O)CC1 (stereo not drawn) | 0.09%
2 | CCc1nc(Nc2ccc(NC(C)=O)cc2)c2oc3ccccc3c2n1 | 10% (active)
3 | COc1ccc(CNC(=O)CN2CCC(n3nnc4cc(F)ccc43)CC2)cc1 | 0.17%
4 | CC(=O)Nc1ccc(C(=O)/C=C/c2ccc[nH]2)cc1 | 19.4% (active)
5 | COC(=O)Nc1ncc(CN2CCCCC2)s1 | 0.99%
6 | O=C1OCCN1C(=O)[C@H]1[C@H](c2ccc(Cl)cc2)C(c2cccc(Cl)c2)=NN1c1ccc(Br)cc1 | 18.1% (active)
7 | COc1ccc(Cn2c(=S)[nH]c3cc(C(=O)N4CCCCC4)ccc3c2=O)cc1 | 0.18%
8 | Cc1cccc(N2CCN(C(=O)CN(C)S(=O)(=O)c3ccc4c(c3)CCC(=O)N4)CC2)c1C | 0.4%
9 | Cc1cccc(N=Nc2c(O)[nH]c3ccc(F)cc23)c1 | 10.2% (active)
10 | COc1cc(OC)cc(-c2cc3ccc(F)cc3cn2)c1 | 1.79%
11 | COc1cccc(NC(C)=[N+](C)CCNS(=O)(=O)c2ccc(Cl)cc2)c1 | -3.14%
12 | CC1(C)CC(=O)C=C(NCCCN2CCCC2=O)C1 | -0.27%
13 | CCc1cccc(NC(=O)CCNS(=O)(=O)c2cccc3nonc23)c1 | -1.5%
14 | Cc1c(NC(=O)c2c([N+](=O)[O-])cnn2C)c(=O)n(-c2ccccc2)n1C | -0.61%
15 | O=C1/C(=C\c2ccc(O)cc2)CCC1CNc1ccc(Cl)cc1 (stereo not drawn) | 21.3% (active)
16 | CC(=O)N1C(=O)/C(=C2\SC(=S)N(NC(=O)c3ccc(O)cc3)C2=O)c2ccccc21 | 21.7% (active)
17 | COc1ccccc1N1CCN(/N=C/c2ccc(O)cc2O)CC1 | 1.98%
18 | CCCCNC(=O)c1onc(CSc2cccc(OC)c2)c1C(=O)O | 3.23%
19 | CN(C(=O)c1cccc(NC(=O)Cc2ccc(NC(=O)C3CCCN(C(=O)C4CC4)C3)cc2)c1)C1CC1 (stereo not drawn) | 1.17%
20 | Cc1cccc(N(C(=O)c2csnn2)C(C(=O)NCc2ccccc2)c2ccncc2)c1 (stereo not drawn) | -0.09%
21 | O=C(O)CC/C(=C\c1cc2c(cc1Br)OCO2)c1nc2ccccc2s1 | -1.28%
22 | COc1ccc(S(=O)(=O)N2CCCCCC2)cc1NC(=O)Cc1ccc(OC)c(OC)c1 | 0.44%
23 | CN(C(=O)Cn1nnc(-c2ccc(F)cc2)n1)C1CCS(=O)(=O)C1 (stereo not drawn) | 0.08%
24 | COc1ccc(CCNC(=O)CSc2nnc3ccc(-c4ccncc4)nn23)cc1 | -0.92%

Row | Compound | Tm shift relative to glycine control
25 | Cc1cc(NS(=O)(=O)c2ccc(NC(=S)NC(=O)c3ccc(F)cc3Cl)cc2)no1 | 0.87%
26 | CN(C)c1ccc(C2Nc3ccccc3C(=O)N2NS(=O)(=O)c2ccccc2)cc1 (stereo not drawn) | 0.59%
27 | Cc1nn(-c2ccccc2)c(C)c1/C=C/C(=O)OC(C)C(N)=O (stereo not drawn) | -7.09%
28 | COc1ccc(/C=C(\C#N)c2c[nH]c3ccccc23)cc1 | 35.2% (active)
29 | CCOc1ccc(N2C(=O)CC(N(CCc3ccc(OC)c(OC)c3)C(=S)Nc3ccccc3)C2=O)cc1 (stereo not drawn) | 14.8% (active)
30 | Cc1cccc(Cn2c(N3CCN(c4ccccc4)CC3)nc3c2c(=O)n(C)c(=O)n3C)c1 | -1.11%
31 | O=C(c1cccc(Br)c1)N1CCN(C2=NS(=O)(=O)c3ccccc32)CC1 | -0.26%
32 | S=c1[nH]nc(-c2ccncc2)n1/N=C/c1ccccc1Cl | -1.38%
33 | Cc1c(Cl)cccc1NC(=O)CC1SC(=NCC2CCCO2)NC1=O (stereo not drawn) | -1.26%
34 | O=C(CO/N=C/c1ccc(OC(F)F)cc1)NCc1ccc(F)cc1 | -0.25%
35 | CC1CC(C)CN(CCC(=O)Nc2ccc3c(c2)CCC3)C1 (stereo not drawn) | 2.54%
36 | COc1cc(/C=C/C(=O)OCC(=O)NCCCc2ccccc2)ccc1O | -3.57%
37 | COc1ccc(N2CCN(CCNC(=O)Nc3cc(Cl)ccc3Cl)CC2)cc1 | -1.01%
38 | O=C(CC1SC(N2CCOCC2)=NC1=O)Nc1ccccc1F (stereo not drawn) | -1.22%
39 | Cc1ccc2cc(C#N)c(NCCNC(=S)NCCCN3CCOCC3)nc2c1 | 1.55%
40 | O=C(O)CC1(CC(=O)Nc2cccc(C(F)(F)F)c2)CCCC1 | -1.43%
41 | COc1ccc(CN2CC(C(=O)NCCc3ccc(Cl)cc3)CC2=O)cc1 (stereo not drawn) | -2.13%
42 | C[C@@H]1NC(=O)c2cc([N+](=O)[O-])cc(F)c2NCCC[C@@H](C(N)=O)NC(=O)[C@H](CC(N)=O)NC1=O | 1.79%
43 | CC/C(=N/Nc1ccccc1)c1cnnc(SC)n1 | 1.52%
44 | CCC1([N+](=O)[O-])COC(c2ccc(C)cc2)OC1 (stereo not drawn) | -10.1%
45 | O=C(O)Cc1ccc(NC(=O)Nc2cccc3ccccc23)cc1 | -1.31%
46 | Cc1ccc(-c2cn(S(=O)(=O)c3cccc([N+](=O)[O-])c3)nc2N)cc1 | 23.9% (active)
47 | CCc1ccc(Nc2n[n+](-c3ccccc3)c(-c3cccc(Cl)c3Cl)s2)cc1 | 16% (active)
48 | CC(=O)Nc1ccc(NC(=O)COc2ccc(-c3ccccc3)cc2)cc1 | 12.4% (active)

Row | Compound | Tm shift relative to glycine control
49 | COC(=O)CSc1ccc2nnc(CCNS(=O)(=O)c3ccc(C)cc3)n2n1 | -0.94%
50 | Cc1ccc(NN=C2C(=O)OC(C)(C)OC2=O)c(C)c1 | -1.21%
51 | Cc1cccc(C(=O)Nc2nnc(Cc3c[nH]c4ccccc34)s2)c1 | -7.42%
52 | O=C(Cc1ccccc1)Nc1ccc(C(=O)Nc2ccccc2C(=O)O)cc1 | 0.78%
53 | CSCCC(NC(=O)c1ccccc1)C(=O)N1CCCCCCC1 (stereo not drawn) | 0.17%
54 | COc1ccc(/C=C(/CC(=O)Nc2ccc(C)cc2)c2nc3ccccc3s2)cc1 | -2.24%
55 | CCOC(=O)C1(Cc2cccc(OC)c2)CCCN(S(=O)(=O)c2cccnc2)C1 (stereo not drawn) | 0.32%
56 | COc1ccc2oc(-c3cccc(NC(=O)CSc4ccc(Cl)cc4)c3)nc2c1 | 13.7% (active)
57 | C#CCOCCOCCOCCNc1nc(N2CCN(C(=O)[C@H](C(C)C)n3cc(CCO)nn3)CC2)nc(N2CCN(C(=O)[C@H]([C@@H](C)CC)n3cc(CCCN=C(N)N)nn3)CC2)n1 | 1.78%
58 | COc1ccc2[nH]c3c(C)c4cc[n+](C)cc4c(C)c3c2c1 | -0.08%
59 | CCCCCCC(O)(CCN1CCCCC1)c1ccccc1 (stereo not drawn) | -3.65%
60 | COc1cc(CO)c(C2(CO)CCCC2)cc1OC | -9.65%
61 | O=C(NCCc1c[nH]c2ccccc12)c1cccc(Br)c1 | 31.4% (active)
62 | COC(C(=O)Nc1ccc(C(C)=O)cc1)c1ccccc1 (stereo not drawn) | -4.28%
63 | O=S(=O)(c1ccc(Cl)cc1)N1CCCN(c2ccc(C(F)(F)F)cn2)CC1 | -4.38%
64 | CCOc1ccc2nc(Nc3nc4ccc(NC(C)=O)cc4s3)sc2c1 | 25.2% (active)
65 | Cc1cc(C)cc(NC(=O)C(OC(=O)c2ccc(O)cc2)c2ccccc2)c1 (stereo not drawn) | 10.5% (active)
66 | NS(=O)(=O)c1ccc(NS(=O)(=O)/C=C/c2ccccc2)cc1 | -15.1%
67 | O=C(O)c1cc2ccccc2c(=O)s1 | -0.71%
68 | CCCCCN(C(=O)CCC(=O)OCC(=O)NC1CCC(C)CC1)c1c(N)n(CCCC)c(=O)[nH]c1=O (stereo not drawn) | -0.6%
69 | O=C(Nc1cc(S(=O)(=O)Nc2ccc(Cl)cc2)ccc1O)c1ccc(F)cc1F | 37.7% (active)
70 | O=C(CSC1=NCCS1)Nc1nc(-c2ccccc2)cs1 | -5.63%
71 | COc1cc(C2c3cc4c(cc3C(O)C3COC(=O)C23)OCO4)cc(OC)c1OC (stereo not drawn) | 0.33%
72 | O=C(Nc1cc(S(=O)(=O)N2CCOCC2)ccc1Cl)c1cc(=O)c2ccccc2o1 | 0.31%

Row | Compound | Tm shift relative to glycine control
73 | O=C1OCCN1C(=O)[C@H]1[C@H](c2ccccc2)C(c2ccc(F)cc2)=NN1c1ccccc1 | -6.51%
74 | O=C(N/N=C/c1ccccn1)c1cccc(NC(=O)c2ccc(Cl)cc2)c1 | 21.2% (active)
75 | Cc1cc(C)c(-c2csc(NC(=O)CCCc3nc4ccccc4c(=O)[nH]3)n2)c(C)c1 | -5.38%
76 | Cn1nc(C(F)(F)F)c(C(=O)Nc2cccc(C(F)(F)F)c2)c1SCc1ccc(Cl)cc1 | 6.13%
77 | COc1ccc(CCNC(=O)CSCc2ccc(Br)cc2)cc1OC | 0.53%
78 | O=c1[nH]c2cccnc2n(CCNc2ncc(C(F)(F)F)cc2Cl)c1=O | -2.11%
79 | COc1ccc(/C=N/Nc2ccccc2C(=O)O)cc1 | -10.2%
80 | Cn1c(=O)c2c(nc(NCCc3ccccc3)n2Cc2ccccc2)n(C)c1=O | -12.7%
81 | O=C(CSc1ccc(-c2ccc(-n3cccn3)cc2)nn1)Nc1ccc([N+](=O)[O-])cc1 | 21.1% (active)
82 | c1ccc(CN2CCC(N=C3NN=C(c4ccc5c(c4)OCCO5)CS3)CC2)cc1 | -2.04%
83 | O=C(NCCC1CCCCN1S(=O)(=O)c1cccs1)C(=O)Nc1ccc(F)cc1F (stereo not drawn) | 1.11%
84 | O=C1c2ccccc2C(=O)N1CCC#Cc1ccc2cc(C3(O)CCCCC3)oc(=O)c2c1 | 35.3% (active)
85 | COc1ccccc1N1CCN(c2ncnc3sc(C)c(-c4ccccc4)c23)CC1 | 1.26%
86 | Cc1c(CCC(=O)O)c(=O)oc2c(C)c(OCc3ccccc3Cl)ccc12 | 0.1%
87 | COC(=O)C(C)Oc1ccc2c(-c3cccc([N+](=O)[O-])c3)cc(=O)oc2c1 (stereo not drawn) | 0.72%
88 | O=C(NCc1cccnc1)C(=O)Nc1nc(-c2ccccc2)cs1 | -0.2%
89 | N#C/C(=C\c1ccccc1)c1n[nH]c(Cn2cncn2)n1 | -0.2%
90 | CCCCn1c(N)c(N(CCOC)C(=O)c2cccc(OCc3ccccc3)c2)c(=O)[nH]c1=O | 1.68%
91 | Cc1cccc(CSc2ccc(-c3cccs3)nn2)c1 | -7.55%
92 | O=C(CCC(=O)N1CCN(S(=O)(=O)c2ccc(Cl)cc2)CC1)NCc1cccc(C(F)(F)F)c1 | -1.09%
93 | CCOc1ccc(S(=O)(=O)Nc2nccs2)cc1 | -0.76%
